# Compound activity deposited in PubChem BioAssay by several laboratories.
# Peg3 prom inh – inhibitors of Peg3 promoter | HeLa PEG-Prom luciferase reporter, luminescence, overnight | inhibition, % at 20 µM | 360,000 compounds, 1.7% hits | AID 588405;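 active = inhibition of at least 50% at 20 µM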
# LMP1 NFkB inh – inhibitors of Epstein-Barr LMP1-induced NF-kappaB reporter. LMP1-induced NF-kappaB luciferase reporter cells, luminescence. inhibition, % at 12.5 µM. 350,000 compounds, 0.69% hits; in the data active = inhibition above about 41%; inconclusive = no clear call, values can overlap the other calls;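 also: 0% = neutral control wells and 100% = reference inhibitor control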
# TWEAK-Fn14 inh – inhibitors of TWEAK-Fn14 interaction signaling | TWEAK-stimulated Fn14 reporter cells, luciferase luminescence, 8 h | inhibition, % at 10 µM | 360,000 compounds, 2% hits | AID 1159606; in the data active = inhibition above about 50%
# HIF-2a block – blocks HIF-2a reporter activity; 786-0 RCC cells HIF-2a reporter, luciferase luminescence, overnight; inhibition, % at 18.8 µM; 360,000 compounds, 0.72% hits;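 active = inhibition of the luminescence signal of 40% or more relative to plate controls, in a single-dose primary screen at 18.75 µM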
# MITF TRPM1 inh – MITF TRPM1 promoter inhibition in SK-MEL-5 cells; SK-MEL-5 TRPM1 promoter luciferase, 24 h; inhibition, % at 12.5 µM; 330,000 compounds, 0.83% hits; AID 488899;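 active = mean inhibition across replicates of 60% or more, whatever share of single replicates reaches that level; inconclusive = some that reach 60%, reason not given; inactive = mean inhibition across replicates below 60%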
# TROY NFkB inh – TROY signaling inhibition; inhibition, % at 10 µM; 360,000 compounds, 0.98% hits; Q293 LMP1-TROYcd NF-kB luciferase reporter, 4 h;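 active = compounds whose plate-normalised and pattern-corrected inhibition of the luciferase reporter signal at the single screening dose is 50% or more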
# Active calls of the source: *; ? = inconclusive; · = not tested or not shown. A selection: hits, their analogues and other compounds. The true share with any hit is near 4%.
SMILES,Peg3 prom inh,LMP1 NFkB inh,TWEAK-Fn14 inh,HIF-2a block,MITF TRPM1 inh,TROY NFkB inh
COc1ccc(-c2cc(C(F)(F)F)nc(S(=O)(=O)CCCC(=O)Nc3cccnc3Cl)n2)cc1OC,106*,-7,94*,-21,79*,37
Cc1nc2ccc(C(=O)N(C)Cc3ccccc3)cn2c1N(C)C(=O)CCc1ccccc1,4,·,2,-5,·,-14
O=C(CCNS(=O)(=O)c1ccccc1)OCc1nnc(-c2ccccc2)o1,-51,-6,1,-64,-20,61*
O=C(Oc1c(CN2CCOCC2)cc(Cl)c2cccnc12)c1ccccc1,42,11,24,17,64*,0
COc1cc2c(C(=O)N3CCN(C)CC3)c(C)n(-c3ccccc3)c2cc1Br,14,-10,5,-6,-5,3
CC(=O)c1cccc(NC(=O)CSc2ncc(C(=O)Nc3ccccc3)c(=O)n2C)c1,110*,-5,-11,10,64*,-8
CC1CCCCc2nc3c(c(=O)n21)CCCC3 (stereo not given),-9,·,-18,1,·,-4
CCCCCc1cc(=O)oc2c(C(CCN(CC)CC)c3ccc(OC)cc3)c(OC)cc(OC)c12 (stereo not given),101*,-3,-12,19,81*,15
C#CCN(C[C@@H]1[C@@H](OC(=O)NCc2ccccc2F)[C@@H](OC(=O)NCc2ccccc2F)CN(C(=O)OC(C)C)N1C(=O)OC(C)C)S(=O)(=O)c1ccc(C)cc1,3,-27,6,-7,·,5
O=C(Cn1c(=O)cnc2ccccc21)Nc1cccc(S(=O)(=O)N2CCCCC2)c1,13,1,-13,21,3,1
COc1ccc(C=O)cc1Cn1c(C)cc(C)c(C#N)c1=O,51*,1,7,16,10,17
Cc1ccc(NC(=C(C#N)C#N)c2ccccc2)cc1,8,-2,5,-4,·,6
COc1ccc(CNC(=O)CN(C(=O)c2csnn2)c2ccc(F)cc2)cc1,0,-1,4,-15,-9,-9
CC(C)c1ccc2c(c1)CCC1C(C)(CN)CCCC21C (stereo not given),109*,-1,-21,-2,98*,-18
CCCNC(=O)C1(C)CCN(C(=O)COCc2ccccc2)C1 (stereo not given),-5,·,-1,-3,·,0
Nc1cccc(-c2cc3ccccc3oc2=O)c1,-61,22,60*,41*,22,67*
O=C(NCCCn1ccnc1)C1CCN(S(=O)(=O)c2ccc(F)cc2)CC1,-6,-3,86*,11,1,-7
S=C(NNc1ccnc2cc(Cl)ccc12)Nc1ccccc1Cl,5,21,64*,-39,19,66*
Cc1ccc(-n2cc(-c3ccccc3)c3c(N4CCN(C)CC4)ncnc32)cc1,41,1,2,17,-14,6
c1ccc(-c2cn3c(n2)-c2ccccc2C3)cc1,-6,2,72*,-8,18,33
CCC(C)n1c(C)nc2c(c1=O)c1nc3ccccc3nc1n2CCC1=CCCCC1 (stereo not given),77*,7,0,-30,8,13
CN(C)C(=O)c1ccc(NC(=O)COC(=O)C2(c3ccccc3)CCCC2)cc1,14,2,-22,16,9,8
CCCCCCN1C[C@@H](n2cc(COC(=O)c3ccccc3)nn2)[C@H](O)C[C@@H]1c1ccccc1,65*,9,3,-4,·,8
Cc1ccc(S(=O)(=O)Nc2ccc(O)c3cccnc23)cc1,78*,8,22,84*,22,17
COc1cc(NC(=O)c2ccnc(N)c2)cc(C(=O)Nc2cccc(C(F)(F)F)c2)c1,-51,5,-20,-113,-25,-29
SMILES,Peg3 prom inh,LMP1 NFkB inh,TWEAK-Fn14 inh,HIF-2a block,MITF TRPM1 inh,TROY NFkB inh
Cc1ccc(CN(Cc2cc3cccc(C)c3[nH]c2=O)C(=S)NCCCN(C)C)cc1,87*,-18,-15,11,-6,-4
COc1ccc(N2CCN(CCCNC(=O)CN3C(=O)COc4ccccc43)CC2)cc1,0,2,15,9,8,-26
COC(=O)[C@@H]1[C@@H](C#N)C2(c3ccccc3-c3ccccc32)N(c2ccc(Cl)cc2)N1C#N,110*,4,17,64*,38,-7
COc1cccc(Nc2nc(C(N)COCc3ccccc3)cs2)n1 (stereo not given),48,·,-51,9,·,2
CCN(c1ccc(OC)cc1)S(=O)(=O)c1nnc(NC(=O)c2ccc(C)cc2)s1,-7,2,5,-9,4,10
O=C(N/C(=C\c1ccco1)C(=O)N1CCOCC1)c1ccccc1Cl,5,-6,6,3,-2,-2
N#C/C(=C/c1ccc(-c2ccc([N+](=O)[O-])cc2)o1)c1nnc(N2CCOCC2)n1-c1ccccc1,67*,4,44,-8,15,10
COc1ccc(CN(C(=O)CSc2nnc(-c3ccc(F)cc3)o2)c2ccc(F)cc2)cc1,-9,2,10,-13,6,1
CCCN1CCN(CCCNC(=S)Nc2ccc3nc(N4CCN(CC)CC4)cc(C)c3c2)CC1,4,-17,-17,12,-13,9
COC(=O)c1cc(Br)c(=O)n(Cc2ccco2)c1,3,3,78*,11,-4,·
CN1C[C@@H](CO)O[C@@H](n2cnc3c(N4CCOCC4)ncnc32)C1,-1,·,-16,11,·,-16
CC(C)OCCCN1CN(S(=O)(=O)c2ccccc2)c2nc3ccccc3nc21,-49,-8,77*,-72,-34,·
O=C1C=CC(=Nc2ccc3c(c2)Cc2ccccc2-3)O1,-86,-6,29,-46,-6,65*
O=C(Nc1ccc(Cl)cc1)c1ccc2snnc2c1,-237,80*,-5,-251,-51,-46
Cc1cc(C)n(C2CCCCC2OC(=O)c2ccccc2)n1 (stereo not given),-7,-3,-24,-4,-8,8
COc1cccc(C(=O)Nc2nnc(S(=O)(=O)N(C)Cc3ccccc3)s2)c1,55*,2,-13,7,-3,42
COC(=O)c1ccc(COC(=O)[C@@H]2CC(O)CN2S(=O)(=O)c2ccccc2[N+](=O)[O-])cc1 (stereo not given in full),2,1,2,11,11,2
Cc1ccc(Nc2nc(=O)c3cccnc3s2)c(Br)c1,-36,-25,-27,-55,-17,11
Oc1[nH]c2ccccc2c1N=Nc1nc(Nc2ccccc2)nc(N2CCOCC2)n1,70*,-7,32,-16,-8,17
CCC1CCCCN1CC(=O)c1c(C)[nH]c2ccccc12 (stereo not given),-11,2,24,12,6,-7
COc1ccc(/C=C/C(=O)c2ccccn2)cc1,-198,-18,-27,-117,-42,-4
COc1ccccc1/C=C/C(=O)c1ccccc1,-118,-17,12,-118,-23,-51
Fc1ccc(N/N=C/c2ccc(N3CCOCC3)cc2)c(F)c1,-194,-39,45,-245,-15,70*
